Reference: PubChem BioAssay
Active and inactive are the calls of the source.

How the values were obtained:
[1] = optical density shifts of acrAB sulA E. coli – strain DRC41, OD650, 48 h, E. coli filamentation inducer project, primary screen (AID 1152); conditions: higher = more signal, called active from +8 up or from −8 down;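 also: E. coli MC1000 strain DRC41 lacking acrAB efflux pump and sulA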
[2] = probe aLefty1 binding on compound microarray – biochemical, small-molecule microarray, 635/667 nm fluorescence, primary screen (AID 1153); conditions: higher = more signal;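 also: score merges spot fluorescence with signal-to-noise ratio from the scanned slide images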
[3] = plasmodial surface anion channel blockers, osmotic lysis – cell-based, P. falciparum Indochina, OD700, 1 h, primary screen (AID 1154); conditions: P. falciparum Indochina infected RBC osmotic lysis, higher = more signal, called active from +8 up or from −8 down
[4] = plasmodial surface anion channel blockers, osmotic lysis – cell-based, P. falciparum Indochina, OD700, 2 h, primary screen (AID 1155);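 also: lysis reports solute entry through the parasite surface anion channel PSAC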; conditions: P. falciparum Indochina infected erythrocytes, higher = more signal, called active from +8 up or from −8 down
[5] = changes in parasitized red cell lysis, either direction – P. falciparum Indochina, OD700, 3 h, PSAC antagonist project, primary screen (AID 1156); conditions: P. falciparum-infected erythrocytes, osmotic lysis, higher = more signal, called active from +8 up or from −8 down
[6] = plasmodial surface anion channel blockers, osmotic lysis – cell-based, P. falciparum Indochina, OD700, 18 h, primary screen (AID 1157); conditions: P. falciparum Indochina infected erythrocytes, osmotic lysis OD700, 18 h; higher = more signal, called active from +8 up or from −8 down
[7] = S6 kinase pathway phospho-S6 level changes – cell-based, A549, cytoblot, luminescence, serum-stimulated, primary screen (AID 1158); conditions: 5 h, higher = more signal;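 also: serum-stimulated A549 lung adenocarcinoma cells; signal is phosphorylated S6 detected by cytoblot immunostaining with HRP secondary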
[8] = molecular target: NADPH oxidase 2 (Homo sapiens) (UniProt P04839); assay: compounds shifting NOX2 Amplex Red fluorescence – cell-based, HEK293-NOX2, PMA-stimulated, NOX inhibitor project, primary screen (AID 1159); conditions: 45 min, higher = more signal, called active from +8 up or from −8 down; also: test concentration not given here
Sequence of NADPH oxidase 2 (Homo sapiens) (P04839 whole entry, looked up): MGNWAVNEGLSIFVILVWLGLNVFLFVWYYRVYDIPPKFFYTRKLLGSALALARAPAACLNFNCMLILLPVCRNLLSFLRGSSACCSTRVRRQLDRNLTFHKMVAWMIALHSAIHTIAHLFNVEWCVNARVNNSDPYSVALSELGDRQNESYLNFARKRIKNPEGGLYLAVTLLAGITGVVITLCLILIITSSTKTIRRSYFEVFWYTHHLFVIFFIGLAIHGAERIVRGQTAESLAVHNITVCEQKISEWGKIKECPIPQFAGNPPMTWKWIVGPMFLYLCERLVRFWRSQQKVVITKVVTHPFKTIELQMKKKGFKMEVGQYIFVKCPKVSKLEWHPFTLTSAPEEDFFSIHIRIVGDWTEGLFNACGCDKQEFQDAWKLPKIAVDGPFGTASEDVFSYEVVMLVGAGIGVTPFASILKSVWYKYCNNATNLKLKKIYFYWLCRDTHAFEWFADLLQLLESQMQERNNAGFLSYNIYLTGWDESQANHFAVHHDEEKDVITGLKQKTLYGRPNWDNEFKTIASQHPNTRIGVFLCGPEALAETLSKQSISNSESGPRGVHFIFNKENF

[9] = molecular target: NADPH oxidase 4 (Homo sapiens) (UniProt Q9NPH5); assay: compounds shifting NOX4 Amplex Red fluorescence – cell-based, HEK293-NOX4, tetracycline-induced, NOX inhibitor project, primary screen (AID 1160); conditions: HEK293-NOX4, Amplex Red H2O2 fluorescence, 45 min; higher = more signal, called active from +8 up or from −8 down
Sequence of NADPH oxidase 4 (Homo sapiens) (Q9NPH5 whole entry, looked up): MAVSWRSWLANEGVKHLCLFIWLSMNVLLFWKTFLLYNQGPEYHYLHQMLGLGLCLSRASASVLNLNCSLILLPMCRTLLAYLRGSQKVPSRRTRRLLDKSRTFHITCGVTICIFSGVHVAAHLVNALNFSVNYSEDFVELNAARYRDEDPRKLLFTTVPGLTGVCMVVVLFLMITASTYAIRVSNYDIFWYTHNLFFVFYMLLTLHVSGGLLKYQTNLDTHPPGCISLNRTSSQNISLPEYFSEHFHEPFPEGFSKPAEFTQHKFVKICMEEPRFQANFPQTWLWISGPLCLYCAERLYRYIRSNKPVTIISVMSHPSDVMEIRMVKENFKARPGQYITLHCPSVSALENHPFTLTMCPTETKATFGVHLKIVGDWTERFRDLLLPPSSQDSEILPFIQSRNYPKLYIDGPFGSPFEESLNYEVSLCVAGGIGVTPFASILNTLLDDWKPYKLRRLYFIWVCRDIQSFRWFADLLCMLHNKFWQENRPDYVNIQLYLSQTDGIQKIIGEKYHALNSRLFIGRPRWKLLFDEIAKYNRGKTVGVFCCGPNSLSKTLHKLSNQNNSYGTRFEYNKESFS

[10] = molecular target: NADPH oxidase 5 (Homo sapiens) (UniProt Q96PH1); assay: compounds shifting NOX5 Amplex Red fluorescence – cell-based, HEK293-NOX5, NOX inhibitor project, primary screen (AID 1161); conditions: HEK293-NOX5, ionomycin, 45 min, higher = more signal
Sequence of NADPH oxidase 5 (Homo sapiens) (Q96PH1 whole entry, looked up): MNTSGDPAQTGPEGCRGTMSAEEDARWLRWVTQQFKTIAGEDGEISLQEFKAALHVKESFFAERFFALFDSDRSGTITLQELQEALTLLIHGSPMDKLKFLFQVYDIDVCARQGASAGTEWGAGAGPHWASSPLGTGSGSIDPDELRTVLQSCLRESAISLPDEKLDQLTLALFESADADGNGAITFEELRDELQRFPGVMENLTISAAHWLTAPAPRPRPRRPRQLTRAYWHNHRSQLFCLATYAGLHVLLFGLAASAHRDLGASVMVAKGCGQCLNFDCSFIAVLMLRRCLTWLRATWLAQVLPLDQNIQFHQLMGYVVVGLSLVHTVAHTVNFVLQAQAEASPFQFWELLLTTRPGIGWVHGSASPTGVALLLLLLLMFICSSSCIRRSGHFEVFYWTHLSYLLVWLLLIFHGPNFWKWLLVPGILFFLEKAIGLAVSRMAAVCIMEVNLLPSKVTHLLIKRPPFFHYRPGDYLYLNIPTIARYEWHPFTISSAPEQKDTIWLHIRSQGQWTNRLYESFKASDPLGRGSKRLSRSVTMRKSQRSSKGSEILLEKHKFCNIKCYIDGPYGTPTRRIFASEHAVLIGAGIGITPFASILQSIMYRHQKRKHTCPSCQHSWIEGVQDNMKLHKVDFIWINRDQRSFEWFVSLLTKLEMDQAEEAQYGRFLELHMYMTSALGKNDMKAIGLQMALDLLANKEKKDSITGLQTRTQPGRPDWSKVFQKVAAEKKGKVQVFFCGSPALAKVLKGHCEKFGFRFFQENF

[11] = compound effects on lung adenocarcinoma cell viability – A549, calcein-AM fluorescence, 48 h, basal, profiling panel (AID 1162); conditions: higher = more signal; also: test concentration not given here
[12] = compound effects on differentiated 3T3-L1 adipocyte viability – cell-based, 3T3-L1 adipocytes, calcein-AM fluorescence, 48 h, basal, profiling panel (AID 1163); conditions: 3T3-L1 adipocytes viability, higher = more signal; also: test concentration not given here
[13] = compound effects on hepatocellular carcinoma cell viability – HepG2, calcein-AM fluorescence, 48 h, basal, profiling panel (AID 1164); conditions: higher = more signal; also: test concentration not given here
[14] = compound effects on multiple myeloma cell viability – MM1S, calcein-AM fluorescence, 48 h, basal, profiling panel (AID 1165); conditions: higher = more signal; also: test concentration not given here
[15] = calcein-AM signal in unstimulated myeloma cells – cell-based, calcein-AM fluorescence, 48 h, PK04 Diversity Set, profiling panel (AID 1166); conditions: RPMI8226 myeloma viability, higher = more signal;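 also: cells grown under basal conditions without added stimulus; test concentration not given here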
[16] = JC-1 mitochondrial signal, unstimulated HepG2 cells – cell-based, JC-1 fluorescence, 24 h, 100 nL compound, profiling panel (AID 1167); conditions: HepG2 mitochondrial potential, higher = more signal; also: test concentration not given here
[17] = JC-1 mitochondrial signal, unstimulated adipocytes – cell-based, JC-1 fluorescence, 3T3-L1 adipocytes, 24 h, 100 nL compound, profiling panel (AID 1168); conditions: JC-1 mitochondrial fluorescence, higher = more signal, called active from +8 up or from −8 down; also: test concentration not given here
[18] = JC-1 mitochondrial signal, unstimulated myeloma cells – cell-based, JC-1 fluorescence, RPMI8226, 24 h, 100 nL compound, profiling panel (AID 1169); conditions: JC-1 mitochondrial potential fluorescence, higher = more signal; also: test concentration not given here
[19] = JC-1 mitochondrial signal, unstimulated MM1S myeloma – cell-based, JC-1 fluorescence, 24 h, 100 nL compound, profiling panel (AID 1170); conditions: MM1S mitochondrial potential, higher = more signal; also: test concentration not given here
[20] = resazurin metabolic signal in A549 cells – cell-based, resazurin fluorescence, 24 h, PK04 Diversity Set, profiling panel (AID 1171); conditions: A549 viability, higher = more signal, called active from +8 up or from −8 down; also: test concentration not given here

SMILES | z-score [1] | composite z-score [2] | z-score [3] | z-score [4] | z-score [5] | z-score [6] | z-score [7] | z-score [8] | z-score [9] | z-score [10] | z-score [11] | z-score [12] | z-score [13] | z-score [14] | z-score [15] | z-score [16] | z-score [17] | z-score [18] | z-score [19] | z-score [20]
[N-]=[N+]=Nc1ccccc1C[C@]1(C(=O)NCc2ccccc2)COC(c2ccc(OCCCO)cc2)=N1 | 0.325 (inactive) | -0.442 | 30.8 (active) | 30.8 (active) | 3.25 (inactive) | 3.49 (inactive) | -0.351 | -3.07 (inactive) | -1.03 (inactive) | -1.91 | -0.827 | -0.143 | -1.65 | -3.58 | -4.42 | 0.789 | 0.443 (inactive) | -1.17 | -2.33 | -1.41 (inactive)
CC(=O)N1CC(C(O)C2C=CC3C(=O)NC(=O)C3N2Nc2ccc(Cl)cc2Cl)c2ccccc21 (stereo not given) | -1.14 (inactive) | 0.176 | 3.47 (inactive) | 1.36 (inactive) | -0.0499 (inactive) | 1.17 (inactive) | -0.746 | -0.849 (inactive) | -4.86 (inactive) | -2.57 | 1.08 | -0.753 | 0.46 | -0.452 | 0.0876 | -1.29 | -0.229 (inactive) | -0.212 | 0.644 | -0.554 (inactive)
O=C1O[C@H](c2ccccc2)[C@H](c2ccccc2)N2[C@H]1[C@@H](C(=O)O)[C@]1(C(=O)Nc3ccc(C#CC4(O)CCCCCC4)cc31)[C@H]2c1ccc(O)cc1 | 2.05 (inactive) | 0.0355 | -0.224 (inactive) | -0.925 (inactive) | -2.31 (inactive) | -1.16 (inactive) | 1.65 | 0.867 (inactive) | -0.353 (inactive) | -1.06 | -0.167 | 0.685 | -0.714 | -0.217 | 0.265 | -0.482 | -0.559 (inactive) | -0.0905 | -0.705 | 0.976 (inactive)
O=C1OCCC/C=C\[C@H]2OC34C=CCN(c5ccc6ccccc6c5)C(=O)[C@H]3N(CCCO)C(=O)[C@@H]4C12 (stereo not given in full) | -0.52 (inactive) | -0.366 | 3.21 (inactive) | 0.571 (inactive) | -0.276 (inactive) | 0.187 (inactive) | 0.688 | 2.08 (inactive) | 1.14 (inactive) | 2.53 | -0.416 | 1.34 | 0.275 | 0.392 | -0.686 | -0.36 | -0.41 (inactive) | -0.0534 | 1.37 | 0.252 (inactive)
CC1(C)C(=O)C(c2ccccc2)=C2CN3C(=O)N(CCc4ccccc4)C(=O)C3(Cc3ccc(C(F)(F)F)cc3)C=C21 (stereo not given) | -2.21 (inactive) | 0.349 | 0.582 (inactive) | 0.316 (inactive) | 0.482 (inactive) | 0.668 (inactive) | 0.0875 | -0.462 (inactive) | -1.68 (inactive) | -0.494 | -0.902 | -0.586 | 0.409 | -1.49 | -1.75 | -2.08 | -2 (inactive) | -0.00804 | -0.421 | 0.43 (inactive)
COC(=O)[C@@]1(Cc2ccc(F)cc2)[C@H]2c3cc(C(=O)N4CCCC4)n(CC4CC4)c3C[C@H]2CN1C(=O)c1ccccc1 | -1.37 (inactive) | 1.56 | 2.89 (inactive) | 0.0582 (inactive) | 0.454 (inactive) | 0.666 (inactive) | 0.516 | 0.0286 (inactive) | -1.62 (inactive) | -0.81 | -0.393 | 0.498 | -0.713 | -0.691 | -2.11 | 1.62 | -1.07 (inactive) | -0.232 | -0.51 | -0.665 (inactive)
[N-]=[N+]=NCc1ccccc1C[C@]1(C(=O)N2CCOCC2)COC(c2ccc(OCCCO)cc2)=N1 | 2.57 (inactive) | 0.691 | 26.6 (active) | 15 (active) | 3.85 (inactive) | 2.64 (inactive) | 0.338 | -3.84 (inactive) | -0.698 (inactive) | -3.14 | 0.0386 | 0.926 | 0.383 | -3.46 | -2.89 | 1.72 | 0.665 (inactive) | -0.843 | -0.968 | -0.36 (inactive)
O=C1c2ccccc2[C@](Cc2ccccc2I)(C(=O)NC2CC2)[C@H](c2ccc(CO)cc2)N1Cc1ccccc1C(F)(F)F | -1.14 (inactive) | -0.0902 | 8.14 (active) | 0.789 (inactive) | 4.29 (inactive) | -0.165 (inactive) | 2.18 | 0.459 (inactive) | -1.34 (inactive) | -2.92 | 0.319 | 0.865 | -0.0085 | -0.645 | -2.83 | 0.476 | 0.347 (inactive) | -0.761 | -0.154 | 0.272 (inactive)
CCOC(=O)C1=CCN(S(=O)(=O)c2ccc(C)cc2)C1c1ccccc1 (stereo not given) | -1.44 (inactive) | 0.121 | 3.1 (inactive) | 0.8 (inactive) | -0.451 (inactive) | 0.806 (inactive) | -0.489 | 0.532 (inactive) | -1.38 (inactive) | -0.86 | -0.973 | -0.205 | -0.535 | -0.455 | -1.21 | -1.62 | -0.804 (inactive) | 0.443 | -0.583 | 0.739 (inactive)
